target: T1, Tyrosyl-tRNA synthetase, putative (Trypanosoma cruzi (strain CL Brener)) (UniProt Q4DSP6); test: Trypanosoma cruzi tyrosyl tRNA synthetase (TcYRS) _High Tyrosine SOP; assay type: functional; parameters: scale not given: in the data most compounds retested in dose-response had high values; settings: 30 µM
T1 sequence (whole entry): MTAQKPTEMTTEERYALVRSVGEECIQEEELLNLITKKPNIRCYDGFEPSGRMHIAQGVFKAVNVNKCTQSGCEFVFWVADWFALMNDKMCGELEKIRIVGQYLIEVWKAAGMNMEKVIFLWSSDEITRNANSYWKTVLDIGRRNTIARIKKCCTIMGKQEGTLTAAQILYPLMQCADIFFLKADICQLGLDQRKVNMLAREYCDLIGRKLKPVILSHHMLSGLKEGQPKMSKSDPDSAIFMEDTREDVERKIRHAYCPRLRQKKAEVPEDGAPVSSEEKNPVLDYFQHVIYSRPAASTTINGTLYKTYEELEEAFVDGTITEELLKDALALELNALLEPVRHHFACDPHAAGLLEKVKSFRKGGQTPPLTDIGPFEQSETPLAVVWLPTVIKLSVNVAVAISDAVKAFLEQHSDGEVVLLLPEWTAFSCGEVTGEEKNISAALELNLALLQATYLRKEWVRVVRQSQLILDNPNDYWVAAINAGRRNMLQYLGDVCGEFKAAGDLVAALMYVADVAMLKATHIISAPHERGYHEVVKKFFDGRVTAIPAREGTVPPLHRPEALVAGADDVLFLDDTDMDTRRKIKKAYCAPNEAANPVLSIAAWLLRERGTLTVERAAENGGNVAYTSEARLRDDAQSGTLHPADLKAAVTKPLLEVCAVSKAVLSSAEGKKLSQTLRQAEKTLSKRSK

Row | Structure (SMILES) | Percent Effect [%]
1 | O=C(C(CNCc1ccsc1)c1ccccc1)N1CCOCC1 (stereo not given) | 1.07
2 | O=C(CCOc1cccc(F)c1)N1CCCC(n2cncn2)C1 (stereo not given) | 2.08
3 | Cc1nc(C)n(CC2CCCCN2CCCS(=O)(=O)N(C)C)n1 (stereo not given) | 4.76
4 | CCOC(C)c1nc(CN2CCNCC2)cs1 (stereo not given) | -1.59
5 | CC1CCCN(CCNC(=O)c2cncnc2C(C)C)C1 (stereo not given) | 4.21
6 | CC(C)NC(=O)c1sccc1N(C)S(=O)(=O)c1ccc(Cl)cc1 | -2.13
7 | Cc1cc(C)n(C2CCCN(C(=O)c3cnc4onc(C)c4c3)C2)n1 (stereo not given) | 1.91
8 | O=C(CCc1nc2cccnc2[nH]1)NCc1cccnc1 | 8.47
9 | CSCCC(=O)N1CCCC1c1ccsc1 (stereo not given) | 4.21
10 | COc1c(C)cnc(CSc2nnc(C)s2)c1C | 1.64
11 | CCOc1cc(C)nc(N2CCN(C(=O)c3ccc[nH]3)CC2)n1 | -0.99
12 | CC(C)NC(=O)N1CCC(n2ccc(C(F)(F)F)n2)CC1 | 0
13 | CC(C)c1nnc2n1CCN(CCCS(=O)(=O)c1ccccc1)C2 | 1.94
14 | Cc1cnn(CC2CN(Cc3nnc(C4CC4)o3)CCO2)c1 (stereo not given) | 1.98
15 | CC(NC(=O)NCCCNS(C)(=O)=O)c1ccncc1 (stereo not given) | 12.5
16 | CS(=O)(=O)CCC(=O)NC1(c2cccc(Br)c2)CC1 | 3.7
17 | Cc1cc(CN2CCN(C(=O)c3sccc3C(C)C)CC2)no1 | 2.86
18 | CC(=O)Nc1ccc(-n2ccc3nc(N4CCCC4)ncc3c2=O)cc1 | 1.06
19 | Cc1nc(C)n(CC2CCCN2CCc2cccs2)n1 (stereo not given) | 13.2
20 | Cc1nn(C)c(C)c1C1CCCN1C(=O)c1ccc(CN(C)C)cc1 (stereo not given) | -20.8

target: T1, Tyrosyl-tRNA synthetase, putative (Trypanosoma cruzi (strain CL Brener)); test: Trypanosoma cruzi tyrosyl tRNA synthetase (TcYRS) SOP; assay type: functional; parameters: scale not given: direction of the effect not stated beside the values; settings: 30 µM

Row | Structure (SMILES) | Percent Effect [%]
21 | Cn1c(Cn2ccnc2)nnc1C1CCN(C(=O)C2(C)CC2)CC1 | 18.5
22 | O=C(c1cnn(-c2ccccc2F)c1)N1CCN(CCO)CC1 | 3.7
23 | O=C(NCCCn1cccn1)C1(c2ccc(Br)cc2)CC1 | 10
24 | COCCC(=O)N1CCC2(CN(Cc3ccc(OC)c(F)c3)C2)C1 | 18.5
25 | O=C(c1cccc(S(=O)(=O)NCCCc2ccco2)c1)N1CCOCC1 | 15
26 | CC(=O)N1CCN(Cc2csc(-c3cnn(C)c3)n2)CC1 | 9.76
27 | Cc1cnn(CCNCC(=O)NCc2ccccc2)c1 | 6.17
28 | CCCc1cc(NC2CCc3ncnn3C2)n2ncnc2n1 (stereo not given) | 7.5
29 | CC(C)Sc1ncccc1C(=O)NCc1ccc(CS(C)(=O)=O)cc1 | 5.06
30 | CCc1nnc2n1CCN(Cc1ccc3c(c1)OCCO3)C2 | 13.4
31 | Cc1ccc(CN2CC[C@H]3OCC[C@@H](C(=O)NC4CC4)[C@@H]3C2)o1 | -2.56
32 | Cc1nc(C)n(C2CCCN(C(=O)CCc3ccncc3)C2)n1 (stereo not given) | 11
33 | CCOC[C@H]1CC[C@H]2[C@H](CCN2C(=O)c2ccncc2F)O1 | 3.7
34 | Cc1ccc(C(=O)NCC2(O)CCOCC2)cc1Br | 7.32
35 | N#Cc1cn(C2CC2)c(=O)n(CC(O)c2ccc(OC(F)F)cc2)c1=O (stereo not given) | 17.1
36 | O=C(CCc1nc2cccnc2[nH]1)Nc1cccnc1 | 20.5
37 | c1cnnc(NCC2CN(Cc3cccc4c3OCCO4)CCO2)c1 (stereo not given) | 24.4
38 | Cc1cc(N2CCN(Cc3ccc(-c4cc[nH]n4)o3)CC2)cc(C)n1 | 13.6
39 | COc1ccnc(N2CCN(C(=O)CN3CCCC3=O)CC2)n1 | 25.9
40 | N#Cc1ccnc(N2CCN(Cc3cccc(F)c3)CC2)c1 | 16.1

Row | Structure (SMILES) | Percent Effect [%]
41 | O=C(C(CNCc1ccsc1)c1ccccc1)N1CCOCC1 (stereo not given) | 1.24
42 | O=C(CCOc1cccc(F)c1)N1CCCC(n2cncn2)C1 (stereo not given) | 7.59
43 | Cc1nc(C)n(CC2CCCCN2CCCS(=O)(=O)N(C)C)n1 (stereo not given) | 7.32
44 | CCOC(C)c1nc(CN2CCNCC2)cs1 (stereo not given) | -4.88
45 | CC1CCCN(CCNC(=O)c2cncnc2C(C)C)C1 (stereo not given) | 12.8
46 | CC(C)NC(=O)c1sccc1N(C)S(=O)(=O)c1ccc(Cl)cc1 | 0
47 | Cc1cc(C)n(C2CCCN(C(=O)c3cnc4onc(C)c4c3)C2)n1 (stereo not given) | 9.41
48 | O=C(CCc1nc2cccnc2[nH]1)NCc1cccnc1 | 15.4
49 | CSCCC(=O)N1CCCC1c1ccsc1 (stereo not given) | 0
50 | COc1c(C)cnc(CSc2nnc(C)s2)c1C | 6.17
51 | CCOc1cc(C)nc(N2CCN(C(=O)c3ccc[nH]3)CC2)n1 | 3.66
52 | CC(C)NC(=O)N1CCC(n2ccc(C(F)(F)F)n2)CC1 | 7.5
53 | CC(C)c1nnc2n1CCN(CCCS(=O)(=O)c1ccccc1)C2 | 14.6
54 | Cc1cnn(CC2CN(Cc3nnc(C4CC4)o3)CCO2)c1 (stereo not given) | 3.66
55 | CC(NC(=O)NCCCNS(C)(=O)=O)c1ccncc1 (stereo not given) | 17.7
56 | CS(=O)(=O)CCC(=O)NC1(c2cccc(Br)c2)CC1 | 12.2
57 | Cc1cc(CN2CCN(C(=O)c3sccc3C(C)C)CC2)no1 | 7.06
58 | CC(=O)Nc1ccc(-n2ccc3nc(N4CCCC4)ncc3c2=O)cc1 | -7.69
59 | Cc1nc(C)n(CC2CCCN2CCc2cccs2)n1 (stereo not given) | -7.32
60 | Cc1nn(C)c(C)c1C1CCCN1C(=O)c1ccc(CN(C)C)cc1 (stereo not given) | 23.2

target: Chromo domain-containing protein 1 (Saccharomyces cerevisiae (strain ATCC 204508 / S288c) (Baker's yeast)) (UniProt P32657); test: ScCHD-1 Enzyme Inhibition Assay; assay type: functional; parameters: scale not given: in the data most compounds retested in dose-response had high values; settings: 30 µM
Sequence (P32657 whole entry, the tested form may be a part): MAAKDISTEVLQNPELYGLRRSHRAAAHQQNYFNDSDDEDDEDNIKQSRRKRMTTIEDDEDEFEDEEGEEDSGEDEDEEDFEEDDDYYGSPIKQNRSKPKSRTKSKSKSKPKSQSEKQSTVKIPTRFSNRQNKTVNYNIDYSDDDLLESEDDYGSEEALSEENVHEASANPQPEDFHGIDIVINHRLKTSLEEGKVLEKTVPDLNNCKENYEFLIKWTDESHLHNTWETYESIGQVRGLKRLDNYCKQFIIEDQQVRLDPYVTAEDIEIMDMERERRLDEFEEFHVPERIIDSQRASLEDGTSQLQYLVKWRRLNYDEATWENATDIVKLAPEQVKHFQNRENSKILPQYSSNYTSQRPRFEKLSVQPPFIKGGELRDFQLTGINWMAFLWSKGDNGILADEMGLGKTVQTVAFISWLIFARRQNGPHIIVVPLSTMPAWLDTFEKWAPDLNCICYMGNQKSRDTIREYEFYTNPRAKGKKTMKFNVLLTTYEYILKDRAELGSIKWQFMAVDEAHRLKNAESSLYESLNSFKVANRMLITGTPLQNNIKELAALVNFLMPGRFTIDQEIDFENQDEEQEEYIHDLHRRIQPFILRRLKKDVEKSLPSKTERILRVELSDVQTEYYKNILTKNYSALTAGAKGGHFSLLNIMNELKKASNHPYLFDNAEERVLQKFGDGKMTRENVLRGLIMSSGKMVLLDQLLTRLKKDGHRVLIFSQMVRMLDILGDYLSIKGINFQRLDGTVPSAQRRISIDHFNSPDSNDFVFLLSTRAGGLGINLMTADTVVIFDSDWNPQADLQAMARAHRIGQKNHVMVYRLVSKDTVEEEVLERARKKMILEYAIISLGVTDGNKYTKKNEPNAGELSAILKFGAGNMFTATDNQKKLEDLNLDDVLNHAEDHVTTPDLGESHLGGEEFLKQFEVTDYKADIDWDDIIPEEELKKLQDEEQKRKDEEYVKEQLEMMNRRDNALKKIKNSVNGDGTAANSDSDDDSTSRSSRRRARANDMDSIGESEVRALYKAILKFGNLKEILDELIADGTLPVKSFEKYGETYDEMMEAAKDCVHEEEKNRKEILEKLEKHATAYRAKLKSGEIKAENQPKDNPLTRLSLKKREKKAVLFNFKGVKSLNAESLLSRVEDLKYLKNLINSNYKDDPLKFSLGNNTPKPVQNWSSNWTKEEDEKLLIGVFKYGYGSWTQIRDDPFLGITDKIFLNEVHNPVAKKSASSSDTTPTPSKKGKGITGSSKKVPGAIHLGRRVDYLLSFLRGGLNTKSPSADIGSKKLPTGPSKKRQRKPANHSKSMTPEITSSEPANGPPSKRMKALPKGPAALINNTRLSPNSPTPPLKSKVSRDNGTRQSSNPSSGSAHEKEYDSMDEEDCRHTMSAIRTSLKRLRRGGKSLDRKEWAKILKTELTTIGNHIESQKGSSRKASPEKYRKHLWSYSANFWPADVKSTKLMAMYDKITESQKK

Row | Structure (SMILES) | Percent Effect [%]
61 | Cn1c(Cn2ccnc2)nnc1C1CCN(C(=O)C2(C)CC2)CC1 | -5.12
62 | O=C(c1cnn(-c2ccccc2F)c1)N1CCN(CCO)CC1 | -1.23
63 | O=C(NCCCn1cccn1)C1(c2ccc(Br)cc2)CC1 | -4.29
64 | COCCC(=O)N1CCC2(CN(Cc3ccc(OC)c(F)c3)C2)C1 | -0.472
65 | O=C(c1cccc(S(=O)(=O)NCCCc2ccco2)c1)N1CCOCC1 | -2.3
66 | CC(=O)N1CCN(Cc2csc(-c3cnn(C)c3)n2)CC1 | -7.33
67 | Cc1cnn(CCNCC(=O)NCc2ccccc2)c1 | 4.48
68 | CCCc1cc(NC2CCc3ncnn3C2)n2ncnc2n1 (stereo not given) | -3.04
69 | CC(C)Sc1ncccc1C(=O)NCc1ccc(CS(C)(=O)=O)cc1 | -15.6
70 | CCc1nnc2n1CCN(Cc1ccc3c(c1)OCCO3)C2 | -0.119
71 | Cc1ccc(CN2CC[C@H]3OCC[C@@H](C(=O)NC4CC4)[C@@H]3C2)o1 | -0.126
72 | Cc1nc(C)n(C2CCCN(C(=O)CCc3ccncc3)C2)n1 (stereo not given) | -8.81
73 | CCOC[C@H]1CC[C@H]2[C@H](CCN2C(=O)c2ccncc2F)O1 | -2.81
74 | Cc1ccc(C(=O)NCC2(O)CCOCC2)cc1Br | -2.67
75 | N#Cc1cn(C2CC2)c(=O)n(CC(O)c2ccc(OC(F)F)cc2)c1=O (stereo not given) | -12.4
76 | O=C(CCc1nc2cccnc2[nH]1)Nc1cccnc1 | -7.05
77 | c1cnnc(NCC2CN(Cc3cccc4c3OCCO4)CCO2)c1 (stereo not given) | -7.39
78 | Cc1cc(N2CCN(Cc3ccc(-c4cc[nH]n4)o3)CC2)cc(C)n1 | -5.59
79 | COc1ccnc(N2CCN(C(=O)CN3CCCC3=O)CC2)n1 | -11.5
80 | N#Cc1ccnc(N2CCN(Cc3cccc(F)c3)CC2)c1 | -8.71

Row | Structure (SMILES) | Percent Effect [%]
81 | O=C(C(CNCc1ccsc1)c1ccccc1)N1CCOCC1 (stereo not given) | 1.41
82 | O=C(CCOc1cccc(F)c1)N1CCCC(n2cncn2)C1 (stereo not given) | -10.2
83 | Cc1nc(C)n(CC2CCCCN2CCCS(=O)(=O)N(C)C)n1 (stereo not given) | -0.511
84 | CCOC(C)c1nc(CN2CCNCC2)cs1 (stereo not given) | -3.79
85 | CC1CCCN(CCNC(=O)c2cncnc2C(C)C)C1 (stereo not given) | -3.15
86 | CC(C)NC(=O)c1sccc1N(C)S(=O)(=O)c1ccc(Cl)cc1 | -5.6
87 | Cc1cc(C)n(C2CCCN(C(=O)c3cnc4onc(C)c4c3)C2)n1 (stereo not given) | -15.5
88 | O=C(CCc1nc2cccnc2[nH]1)NCc1cccnc1 | -10.2
89 | CSCCC(=O)N1CCCC1c1ccsc1 (stereo not given) | 103
90 | COc1c(C)cnc(CSc2nnc(C)s2)c1C | -14.7
91 | CCOc1cc(C)nc(N2CCN(C(=O)c3ccc[nH]3)CC2)n1 | 1.45
92 | CC(C)NC(=O)N1CCC(n2ccc(C(F)(F)F)n2)CC1 | -2.82
93 | CC(C)c1nnc2n1CCN(CCCS(=O)(=O)c1ccccc1)C2 | -8.88
94 | Cc1cnn(CC2CN(Cc3nnc(C4CC4)o3)CCO2)c1 (stereo not given) | 7.2
95 | CC(NC(=O)NCCCNS(C)(=O)=O)c1ccncc1 (stereo not given) | -4.71
96 | CS(=O)(=O)CCC(=O)NC1(c2cccc(Br)c2)CC1 | -3.61
97 | Cc1cc(CN2CCN(C(=O)c3sccc3C(C)C)CC2)no1 | -3.8
98 | CC(=O)Nc1ccc(-n2ccc3nc(N4CCCC4)ncc3c2=O)cc1 | 3.54
99 | Cc1nc(C)n(CC2CCCN2CCc2cccs2)n1 (stereo not given) | -11.4
100 | Cc1nn(C)c(C)c1C1CCCN1C(=O)c1ccc(CN(C)C)cc1 (stereo not given) | -6.46
